Experiment [1] can be described thus: small molecules captured by biotinylated probe aFSTL3 – biochemical, small-molecule microarray, fluorescence 635/667, stem cell growth factor project, primary screen (AID 1064).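 Also: measures binding of the biotinylated anti-FSTL3 antibody to printed compounds.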 Conditions: higher = more signal.
A short description of experiment [2]: binders from COS7 lysate, DM2A8 probe, primary screen, torsin A project, cell lysate, small-molecule microarray, fluorescence 635/667 (AID 1065). The following applies: higher = more signal, COS7 lysate expressing mutant human TOR1A.
Experiment [3] can be described thus: small molecules captured by biotinylated probe aFGF2 – biochemical, small-molecule microarray, fluorescence 635/667, stem cell growth factor project, primary screen (AID 1067).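 Also: measures binding of biotinylated aFGF2 protein to printed compounds on slides; z-score merges feature fluorescence and signal-to-noise across triplicate slides.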 Conditions: higher = more signal.
The nature of experiment [4]: small molecules captured by biotinylated probe aFGF10 – biochemical, small-molecule microarray, fluorescence 635/667, stem cell growth factor project, primary screen (AID 1071).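 Also: score merges 667 nm spot intensity and signal to noise from triplicate slides.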 The following applies: higher = more signal.
Experiment [5] has as its target Neurogenic locus notch homolog protein 2 (Homo sapiens) (UniProt Q04721). The experiment in a line: small molecules binding Notch2 protein – biochemical, small-molecule microarray, 635 nm fluorescence, stem cell growth factors, primary screen (AID 1073). Conditions: higher = more signal.
In experiment [6] the target is Pro-neuregulin-1, membrane-bound isoform (Homo sapiens) (UniProt Q02297). The experiment in a line: small molecules binding neuregulin-1 protein – biochemical, small-molecule microarray, fluorescence 635/667, psychiatric disease protein project, primary screen (AID 1075).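 Also: score combines 667 nm spot fluorescence with signal to noise.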 Conditions: NRG1 binding, 635 nm fluorescence, higher = more signal.
Pro-neuregulin-1, membrane-bound isoform (Homo sapiens), sequence (Q02297 whole entry, looked up, the tested form may be a part, canonical isoform): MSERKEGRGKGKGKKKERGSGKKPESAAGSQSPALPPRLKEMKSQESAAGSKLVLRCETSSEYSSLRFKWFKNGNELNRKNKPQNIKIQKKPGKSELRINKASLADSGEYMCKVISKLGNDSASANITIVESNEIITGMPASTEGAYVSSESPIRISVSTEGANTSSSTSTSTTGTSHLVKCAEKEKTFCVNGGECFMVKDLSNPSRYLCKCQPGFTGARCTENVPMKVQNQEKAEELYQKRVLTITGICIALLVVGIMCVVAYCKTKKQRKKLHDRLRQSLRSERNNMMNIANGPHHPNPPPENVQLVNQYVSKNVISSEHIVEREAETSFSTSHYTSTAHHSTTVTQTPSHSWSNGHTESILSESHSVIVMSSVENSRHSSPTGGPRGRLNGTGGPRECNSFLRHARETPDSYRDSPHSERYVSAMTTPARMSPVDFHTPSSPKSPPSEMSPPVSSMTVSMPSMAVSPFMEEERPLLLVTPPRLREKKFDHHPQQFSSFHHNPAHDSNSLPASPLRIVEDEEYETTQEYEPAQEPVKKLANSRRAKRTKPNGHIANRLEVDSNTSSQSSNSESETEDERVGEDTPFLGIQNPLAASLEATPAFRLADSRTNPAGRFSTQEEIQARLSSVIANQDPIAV
The test system of experiment [7] is Neuregulin-1 EGF-like domain. In words: small molecules binding NRG1 EGF domain – biochemical, small-molecule microarray, 635 nm fluorescence, primary screen (AID 1081).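 Also: binding of the protein to compounds printed on small-molecule microarray slides.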 The following applies: higher = more signal.
Experiment [8] is described as follows: FRG1 expression reporter modulators in myotubes – cell-based, C2C12 myotubes, firefly/Renilla luciferase, luminescence, FRG1 inhibition for FSHD, primary screen (AID 1084). Conditions: FRG1 promoter luciferase, higher = more signal, called active from +8 up or from −8 down.
Experiment [9] can be described thus: small molecules captured by biotinylated probe aFST – biochemical, small-molecule microarray, fluorescence 635/667, stem cell growth factor project, primary screen (AID 1086).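 Also: score merges 667 nm fluorescence with signal-to-noise of each printed compound spot.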 The following applies: higher = more signal.
Experiment [10] is described as follows: binders of probe aHhip on microarray, primary screen, stem cell growth factor project, biochemical, small-molecule microarray, fluorescence 635/667 (AID 1087).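 Also: score merges spot fluorescence at 667nm with spot signal to noise ratio.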 Conditions: higher = more signal.
In experiment [11] the test system is PRMT1 (protein arginine N-methyltransferase 1). In words: small molecules binding arginine methyltransferase PRMT1 – biochemical, small-molecule microarray, 635 nm fluorescence, primary screen (AID 1088).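 Also: binding of Prmt1 protein to compounds spotted on small-molecule microarray slides.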 The following applies: higher = more signal.
Experiment [12] is described as follows: growth effects on S. cerevisiae YJM789 – YJM789 clinical isolate, OD600, 24 h, basal, primary screen (AID 1089).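 Also: growth of clinical yeast isolate S. cerevisiae YJM 789 seeded 1000 cells per well; test concentration not given here.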 The following applies: higher = more signal, called active from +8 up or from −8 down.
Experiment [13] can be described thus: S. pombe growth modifiers, basal conditions – strain 972, OD600, 24 h, no modulator, primary screen (AID 1090).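 Also: basal condition with compound alone and no growth modifier present; test concentration not given here.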 The following applies: S. pombe 972 growth, higher = more signal, called active from +8 up or from −8 down.
Experiment [14] in a line: budding yeast growth modifiers under rapamycin – strain BY4716, OD600, 96 h, primary screen (AID 1091). Also: test concentration not given here. The following applies: S. cerevisiae BY4716 + rapamycin, higher = more signal, called active from +8 up or from −8 down.
The target of experiment [15] is Torsin-1A-interacting protein 2 (Homo sapiens) (UniProt Q8NFQ8). The experiment in a line: small molecules binding lysate-expressed LULL1 – cell lysate, human LULL1 lysate, 635/667 nm fluorescence, primary screen (AID 1092).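 Also: probe is lysate of COS7 cells overexpressing human LULL1; score merges per-feature 667 nm fluorescence with signal-to-noise.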 The following applies: small-molecule microarray, hLULL1 lysate binding, 635 nm fluorescence; higher = more signal.
Torsin-1A-interacting protein 2 (Homo sapiens), sequence (Q8NFQ8 whole entry, looked up): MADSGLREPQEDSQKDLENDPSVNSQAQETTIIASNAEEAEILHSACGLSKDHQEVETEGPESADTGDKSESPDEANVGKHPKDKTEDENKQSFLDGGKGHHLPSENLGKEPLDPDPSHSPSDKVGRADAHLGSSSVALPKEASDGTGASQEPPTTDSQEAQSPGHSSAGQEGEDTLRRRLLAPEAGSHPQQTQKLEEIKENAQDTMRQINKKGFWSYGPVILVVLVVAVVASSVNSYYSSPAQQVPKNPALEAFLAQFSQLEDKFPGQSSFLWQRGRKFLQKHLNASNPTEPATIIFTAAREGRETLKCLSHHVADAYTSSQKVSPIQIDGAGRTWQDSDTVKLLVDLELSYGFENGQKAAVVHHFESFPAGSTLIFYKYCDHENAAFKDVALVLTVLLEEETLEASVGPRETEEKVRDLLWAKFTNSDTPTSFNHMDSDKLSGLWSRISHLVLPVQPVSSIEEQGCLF
A short description of experiment [16]: optical density change of DRC41 E. coli – strain DRC41, OD650, 24 h, E. coli filamentation project, primary screen (AID 1093).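 Also: MC1000 strain lacking acrAB efflux and sulA so SOS filamentation is blocked; test concentration not given here.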 The following applies: E. coli DRC41 growth, higher = more signal, called active from +8 up or from −8 down.
Experiment [17] in a line: probe aLefty2 binding to arrayed compounds – biochemical, biotinylated probe, 635/667 nm fluorescence, primary screen (AID 1094).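 Also: score merges spot fluorescence near 667 nm with spot signal-to-noise ratio.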 Conditions: small-molecule microarray, higher = more signal.
Experiment [18] relates to Noggin (protein binding on small-molecule microarray). The experiment in a line: small molecules binding Noggin protein – biochemical, 635/667 nm fluorescence, primary screen (AID 1095).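 Also: score merges 667 nm feature fluorescence with signal to noise over triplicate slides.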 The following applies: 635 nm fluorescence, higher = more signal.
For experiment [19], the target named is Neurogenic locus notch homolog protein 3 (Homo sapiens) (UniProt Q9UM47). In words: small molecules binding NOTCH3 protein – biochemical, 635/667 nm fluorescence, primary screen (AID 1096). The following applies: small-molecule microarray, 635 nm fluorescence, higher = more signal.
Neurogenic locus notch homolog protein 3 (Homo sapiens), sequence (Q9UM47 whole entry, looked up): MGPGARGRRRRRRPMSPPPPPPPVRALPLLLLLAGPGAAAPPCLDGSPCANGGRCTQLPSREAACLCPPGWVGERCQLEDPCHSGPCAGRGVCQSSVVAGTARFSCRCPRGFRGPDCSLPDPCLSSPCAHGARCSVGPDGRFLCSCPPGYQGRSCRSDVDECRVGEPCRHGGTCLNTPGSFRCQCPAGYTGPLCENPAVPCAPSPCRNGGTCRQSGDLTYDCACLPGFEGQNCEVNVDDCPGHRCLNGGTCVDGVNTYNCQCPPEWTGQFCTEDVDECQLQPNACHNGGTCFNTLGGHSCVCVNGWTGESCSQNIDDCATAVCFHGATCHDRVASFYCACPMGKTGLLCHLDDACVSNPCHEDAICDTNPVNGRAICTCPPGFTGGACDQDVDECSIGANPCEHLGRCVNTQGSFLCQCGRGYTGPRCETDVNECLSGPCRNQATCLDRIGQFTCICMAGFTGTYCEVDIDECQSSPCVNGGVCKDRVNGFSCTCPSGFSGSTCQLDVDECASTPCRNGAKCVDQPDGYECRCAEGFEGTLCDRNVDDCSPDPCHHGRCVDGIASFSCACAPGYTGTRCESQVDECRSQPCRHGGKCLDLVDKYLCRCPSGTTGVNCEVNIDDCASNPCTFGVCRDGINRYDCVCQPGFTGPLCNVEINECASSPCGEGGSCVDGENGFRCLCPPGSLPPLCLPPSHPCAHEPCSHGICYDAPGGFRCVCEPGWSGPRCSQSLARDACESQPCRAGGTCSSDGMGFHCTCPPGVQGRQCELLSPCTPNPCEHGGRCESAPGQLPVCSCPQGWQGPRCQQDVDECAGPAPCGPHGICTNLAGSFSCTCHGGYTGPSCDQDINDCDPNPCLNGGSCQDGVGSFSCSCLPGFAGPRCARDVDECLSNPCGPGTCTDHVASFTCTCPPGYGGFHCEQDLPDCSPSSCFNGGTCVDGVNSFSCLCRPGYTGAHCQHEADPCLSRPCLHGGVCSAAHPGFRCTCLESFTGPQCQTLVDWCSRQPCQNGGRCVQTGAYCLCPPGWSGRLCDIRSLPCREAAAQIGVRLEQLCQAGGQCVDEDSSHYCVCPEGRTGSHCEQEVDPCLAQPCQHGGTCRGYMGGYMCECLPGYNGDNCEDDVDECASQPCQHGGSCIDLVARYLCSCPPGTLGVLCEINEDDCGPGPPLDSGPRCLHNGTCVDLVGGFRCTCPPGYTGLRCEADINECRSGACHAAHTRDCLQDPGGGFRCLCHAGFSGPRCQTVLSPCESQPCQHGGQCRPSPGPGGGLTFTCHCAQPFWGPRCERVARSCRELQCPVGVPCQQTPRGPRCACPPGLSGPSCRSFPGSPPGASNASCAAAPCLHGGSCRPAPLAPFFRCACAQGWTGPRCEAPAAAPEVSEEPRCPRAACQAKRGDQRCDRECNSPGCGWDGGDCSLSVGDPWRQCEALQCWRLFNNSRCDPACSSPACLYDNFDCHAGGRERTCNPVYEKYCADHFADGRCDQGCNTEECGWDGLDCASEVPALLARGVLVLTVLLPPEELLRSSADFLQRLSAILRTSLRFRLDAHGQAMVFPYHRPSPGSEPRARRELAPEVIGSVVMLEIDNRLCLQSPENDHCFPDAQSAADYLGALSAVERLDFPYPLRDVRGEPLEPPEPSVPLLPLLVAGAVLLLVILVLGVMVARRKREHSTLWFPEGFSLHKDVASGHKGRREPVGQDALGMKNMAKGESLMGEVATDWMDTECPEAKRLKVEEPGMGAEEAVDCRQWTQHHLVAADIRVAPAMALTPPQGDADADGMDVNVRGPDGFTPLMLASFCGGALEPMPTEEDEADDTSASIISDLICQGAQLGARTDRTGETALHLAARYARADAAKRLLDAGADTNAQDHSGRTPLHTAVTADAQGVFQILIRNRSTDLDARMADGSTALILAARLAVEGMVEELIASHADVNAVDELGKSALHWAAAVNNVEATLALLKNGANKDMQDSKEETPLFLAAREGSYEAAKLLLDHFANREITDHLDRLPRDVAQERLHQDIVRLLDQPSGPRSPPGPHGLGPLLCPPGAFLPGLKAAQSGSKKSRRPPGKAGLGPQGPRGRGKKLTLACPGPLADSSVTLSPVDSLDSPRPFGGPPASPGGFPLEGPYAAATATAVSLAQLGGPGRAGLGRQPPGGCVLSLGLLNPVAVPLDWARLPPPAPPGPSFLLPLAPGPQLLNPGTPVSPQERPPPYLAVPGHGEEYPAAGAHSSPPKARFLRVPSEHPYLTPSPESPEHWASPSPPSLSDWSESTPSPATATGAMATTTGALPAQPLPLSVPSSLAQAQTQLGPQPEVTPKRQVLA
The nature of experiment [20]: probe aEGFR binding to arrayed compounds – biochemical, biotinylated probe, 635/667 nm fluorescence, primary screen (AID 1097).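 Also: probe is a biotinylated anti-EGFR antibody binding compounds printed on slides; score combines fluorescence near 667 nm and signal to noise of each spot.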 Conditions: small-molecule microarray, higher = more signal.

Molecules are shown by their SMILES. The source made the active and inactive calls.

Take `O[C@@H](Cc1ccccc1)[C@@H](/C=C/C1CC1)NCc1cccc(Cl)c1`: the composite z-score in experiment [1] was 1.53; in [2] it was 0.0563; in experiment [3], -0.224; in experiment [4], -0.813; in [5], -1.43; in [6], -0.146. Moreover, the composite z-score is -0.344 in experiment [7]; -0.699 in experiment [9]; -0.0994 in [10]; -0.534 in experiment [11]; -0.44 in experiment [15]; 0.0558 in experiment [17]. The values for the composite z-score in experiment [18], in [19] and in [20] were -1.08, -0.419 and -0.296, respectively. Further, the z-score was -0.715 (inactive) in experiment [8]; -2.26 (inactive) in experiment [12]; -19 (active) in [13]; -2.31 (inactive) in experiment [14]; -0.59 (inactive) in [16].

Take `C#CCN1[C@H](/C=C/C2CC2)[C@H](Cc2ccccc2)OC(=O)[C@@H]1Cc1ccccc1`: the composite z-score in experiment [1] is -0.413; in experiment [2] it was 0.241; in [3], -0.144; in experiment [4], -0.0377; in [5] it was -0.343; in experiment [6] it was 0.153. For the same compound, the composite z-score in experiment [7] was 0.524; in [9], -0.0168; in experiment [10] it was 0.0373; in [11] it was 0.663; in [15] it was 0.613; in [17], -0.102. For the same compound, the values for the composite z-score in [18], in experiment [19] and in experiment [20] were 0.792, 0.0922 and -0.118, respectively. Besides, the z-score in experiment [8] was -4.01 (inactive); in experiment [12], -0.651 (inactive); in experiment [13], 0.241 (inactive); in [14], 0.79 (inactive); in experiment [16], -0.714 (inactive).

Consider `CC(C)=CCCC(C)=CC(O)C1C=CC2C(=O)N(c3ccccc3)C(=O)C2N1Nc1ccc(C(C)C)cc1` (stereo not given), for which the composite z-score was -0.345 in experiment [1]; -0.687 in [2]; 0.0218 in experiment [3]; 0.249 in experiment [4]; 1.21 in [5]; 1.63 in experiment [6]. The composite z-score in experiment [7] is 1.06; in [9] it was 1.07; in experiment [10], -0.13; in experiment [11] it was 0.629; in experiment [15], 3; in experiment [17], 0.0937. In addition, the composite z-score in [18] was 0.0026; in experiment [19] it was 1.05; in experiment [20] it was -0.0234. For the same compound, the z-score is 0.821 (inactive) in [8]; 0.437 (inactive) in [12]; 0.834 (inactive) in experiment [13]; 1.07 (inactive) in experiment [14]; -0.589 (inactive) in experiment [16].

With `[N-]=[N+]=Nc1ccccc1[C@H]1OC(c2ccc(OCCCO)cc2)=N[C@@]1(CCS(=O)(=O)c1ccccc1)C(=O)NCc1ccccc1`, the composite z-score is -0.196 in experiment [1]; 0.144 in [2]; 0.0843 in [3]; 0.935 in experiment [4]; 1.66 in experiment [5]; 1.44 in experiment [6]. Further, the composite z-score in [7] came to 1.34; in [9] it was 1.58; in experiment [10], 0.258; in [11] it was 1.57; in experiment [15], 3.63; in experiment [17] it was 0.154. Also, the results for the composite z-score in [18], in experiment [19] and in [20] were 0.669, 1.1 and 0.174, respectively. In addition, the z-score was 5.01 (inactive) in experiment [8]; -0.832 (inactive) in experiment [12]; 0.342 (inactive) in [13]; 2.23 (inactive) in experiment [14]; -0.443 (inactive) in experiment [16].

As for `C[N+](C)(C)CCCC[C@@H]1NC(=O)[C@H]2C[C@@H](C(=O)NCCCCCCNC(=O)CS)[C@@H](c3ccc(O)cc3)N2C1=O`, the composite z-score was 0.312 in experiment [1]; 2 in experiment [2]; -0.131 in [3]; -0.457 in [4]; -1.36 in experiment [5]; 1.7 in experiment [6]. In addition, the composite z-score in experiment [7] is 1.41; in [9], -0.39; in experiment [10], -0.0994; in [11] it was -0.27; in experiment [15] it was 0.908; in experiment [17] it was -0.17. Moreover, the composite z-score in [18] was 0.395; in experiment [19] it was -1.06; in [20], -0.126. Further, the z-score in experiment [8] is -0.395 (inactive); in experiment [12], -0.304 (inactive); in experiment [13] it was 0.481 (inactive); in experiment [14], -0.344 (inactive); in experiment [16], 0.138 (inactive).

These data come from PubChem BioAssay.
